# Columns and labels:
# Settings in all cases: concentration: 1 μM,replicates: in singlicate; n = 1
# MLK1 = tested on: T1, MLK1
# T1 construct: gene MAP3K9
# MLK2 = tested on: MLK2
# MLK3 = tested on: MLK3
# MRCKA = tested on: MRCKA
# MRCKB = tested on: T2, MRCKB
# T2 construct: gene CDC42BPB
# MST1R = tested on: MST1R
# MST1 = tested on: T3, MST1
# T3 construct: gene STK4
# MST2 = tested on: T4, MST2
# T4 construct: gene STK3
# MST3 = tested on: T5, MST3
# T5 construct: gene STK24
# MST4 = tested on: MST4
# MTOR = tested on: MTOR
# MUSK = tested on: MUSK
# MYLK2 = tested on: MYLK2
# MYLK4 = tested on: MYLK4
# MYLK = tested on: MYLK
# MYO3A = tested on: MYO3A
# MYO3B = tested on: MYO3B
# NDR1 = tested on: T6, NDR1
# T6 construct: gene STK38
# NDR2 = tested on: NDR2
# NEK10 = tested on: NEK10
# 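Also: KINOMEscan kinase panel screen.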
SMILES,%Inh (MLK1),%Inh (MLK2),%Inh (MLK3),%Inh (MRCKA),%Inh (MRCKB),%Inh (MST1R),%Inh (MST1),%Inh (MST2),%Inh (MST3),%Inh (MST4),%Inh (MTOR),%Inh (MUSK),%Inh (MYLK2),%Inh (MYLK4),%Inh (MYLK),%Inh (MYO3A),%Inh (MYO3B),%Inh (NDR1),%Inh (NDR2),%Inh (NEK10)
O=C(Nc1cccc(C(F)(F)F)c1)c1cccc(Oc2ccc3nccn3n2)c1,9%,7%,8%,23%,3%,3%,29%,0%,0%,28%,0%,12%,0%,0%,6%,0%,0%,80%,0%,0%
C[C@@H]1CNc2c(sc3ccc4nc(-c5ccncc5)ccc4c23)C(=O)N1,2%,0%,4%,0%,9%,18%,2%,6%,10%,0%,50%,0%,2%,11%,62%,0%,27%,18%,0%,7%
O=C(NCC1CC1)c1ccc(-c2cc(C(=O)NC3CC3)ccc2F)cc1 [GW810445],7%,0%,0%,0%,0%,0%,55%,0%,0%,0%,21%,0%,0%,0%,0%,0%,8%,0%,7%,0%
COc1cc2ncn(-c3cc(OCC4CCCCC4)c(C(N)=O)s3)c2cc1OC [GSK204559],12%,33%,34%,0%,0%,35%,11%,0%,0%,0%,7%,4%,9%,85%,20%,0%,0%,11%,0%,4%
COc1cccc(C2=C(Nc3cccc(Cl)c3)C(=O)NC2=O)c1 [SB-341556],0%,16%,0%,0%,0%,0%,100%,22%,0%,0%,8%,9%,0%,23%,0%,0%,0%,0%,0%,73%
Cl.Cl.NC[C@H](CC1CCCCC1)NC(=O)c1ccc(-c2ccnc3[nH]ccc23)s1 [GSK1581428],5%,0%,0%,97.1%,99.1%,26%,0%,0%,9%,55%,14%,61%,62%,99.9%,66%,0%,0%,95.8%,79%,17%
Cl.Nc1n[nH]c2cc(-c3ccccn3)ccc12 [GSK2189892],0%,0%,15%,0%,0%,27%,0%,0%,0%,0%,0%,0%,5%,29%,18%,0%,0%,0%,0%,2%
CN(c1cccc(CNc2nc(Nc3ccc4c(c3)CC(=O)N4)ncc2C(F)(F)F)c1)S(C)(=O)=O,93.3%,82%,87%,0%,0%,15%,0%,10%,16%,2%,24%,58%,74%,24%,0%,0%,1%,49%,0%,0%
C[C@@H]1CNc2c(sc3ccc4nc(-c5ccc(O)cc5)ccc4c23)C(=O)N1,0%,9%,0%,0%,0%,23%,0%,42%,25%,0%,0%,0%,14%,10%,65%,22%,93.2%,26%,0%,7%
C[C@@H](Oc1cc(-n2cnc3cc(-c4cnn(C)c4)ccc32)sc1C(N)=O)c1ccccc1Cl [GSK580432],57%,49%,80%,20%,3%,64%,88%,70%,0%,14%,14%,64%,65%,22%,17%,17%,0%,15%,0%,30%
CC(=O)Nc1nc2cnc(Nc3cc(NC(=O)c4cccc(CC(C)(C)C#N)c4)ccc3C)nc2s1,0%,14%,5%,0%,0%,26%,5%,0%,0%,0%,14%,2%,0%,14%,42%,25%,0%,0%,13%,0%
COc1cc(Nc2nccc(N3CCC(NC(=O)c4cccc(C#N)c4)C3)n2)cc(OC)c1OC (stereo not shown) [GSK1379751],52%,34%,25%,18%,0%,21%,0%,0%,0%,0%,0%,0%,0%,4%,0%,46%,0%,0%,0%,6%
CCN1CCN(CCCC(=O)Nc2n[nH]c3nc(-c4ccc(O)cc4)c(Br)cc23)CC1 [SB-731579],0%,0%,0%,0%,0%,17%,2%,57%,0%,60%,0%,0%,98.5%,1%,0%,62%,17%,0%,0%,0%
Cc1n[nH]c2cc(Nc3ccnc(Nc4cccc(CN5CCOCC5)c4)n3)ccc12 [GW682569],89%,38%,58%,1%,0%,34%,0%,26%,14%,0%,14%,15%,9%,17%,21%,22%,0%,25%,14%,9%
CS(=O)c1ccc(-c2coc3ccc(-c4n[nH]c(=O)o4)cc23)cc1 (stereo not shown),9%,6%,0%,4%,0%,0%,0%,0%,24%,5%,17%,0%,20%,24%,41%,0%,0%,2%,22%,56%
COc1cccc(CNC(=O)NC2CCN(c3ccnc(Nc4cc(OC)c(OC)c(OC)c4)n3)C2)c1 (stereo not shown) [GSK1379765],25%,26%,41%,17%,0%,49%,0%,27%,0%,0%,31%,83%,11%,9%,20%,27%,0%,15%,0%,14%

SMILES,%Inh (MLK1),%Inh (MLK2),%Inh (MLK3),%Inh (MRCKA),%Inh (MRCKB),%Inh (MST1R),%Inh (MST1),%Inh (MST2),%Inh (MST3),%Inh (MST4),%Inh (MTOR),%Inh (MUSK),%Inh (MYLK2),%Inh (MYLK4),%Inh (MYLK),%Inh (MYO3A),%Inh (MYO3B),%Inh (NDR1),%Inh (NDR2),%Inh (NEK10)
Cn1cc(-c2cccc3c(N)c(C(N)=O)nnc23)cn1,8%,2%,2%,20%,3%,24%,23%,2%,51%,40%,0%,3%,0%,81%,33%,15%,23%,8%,23%,48%
CCNCC(Cc1ccccc1)NC(=O)c1cc(Br)c(-c2ccnc3[nH]ccc23)s1.Cl.Cl (stereo not shown) [GSK1383280],0%,6%,0%,64%,98.2%,30%,0%,0%,1%,26%,8%,2%,22%,86%,73%,15%,0%,99.8%,52%,0%
Cc1ccn2nc(-c3ccc(F)cc3)c(-c3ccncc3)c2c1.Cl [GW457859],0%,0%,0%,24%,3%,36%,0%,0%,14%,0%,8%,0%,23%,0%,26%,48%,0%,13%,40%,0%
COC(=O)c1cccc(NC(=O)NC2CCN(c3ccnc(Nc4cc(OC)c(OC)c(OC)c4)n3)C2)c1 (stereo not shown) [GSK1379767],33%,0%,34%,14%,0%,39%,6%,2%,0%,0%,26%,5%,25%,14%,11%,43%,0%,18%,38%,3%
O=C(Nc1cccc(Oc2ccc3nccn3n2)c1)Nc1cccc(C(F)(F)F)c1,0%,39%,0%,0%,0%,10%,6%,0%,0%,0%,23%,51%,0%,0%,0%,0%,3%,0%,0%,0%
CS(=O)(=O)c1cccc(CNc2nc(Nc3ccc4c(c3)[C@@H]3C[C@@H]4CNC3=O)ncc2C(F)(F)F)c1,99.8%,84%,98.1%,0%,0%,0%,0%,18%,15%,0%,12%,26%,12%,0%,12%,13%,54%,85%,6%,0%
CN(c1ccccc1CNc1nc(Nc2ccc3c(c2)CC(=O)N3)ncc1C(F)(F)F)S(C)(=O)=O,95.4%,77%,92.9%,0%,0%,65%,14%,70%,30%,77%,21%,71%,4%,2%,0%,0%,0%,33%,12%,0%
Cl.c1ccc(Oc2ccc(Nc3ccnc4cc(-c5ccc(CN6CCNCC6)o5)ccc34)cc2)nc1 [GW567142],0%,0%,0%,0%,0%,39%,0%,31%,8%,0%,0%,0%,0%,8%,1%,7%,0%,10%,4%,3%
COC(=O)Nc1nc2cc(Oc3ccc(NC(=O)Nc4cc(C(F)(F)F)ccc4Cl)cc3)ccc2[nH]1.Cl [GW697465],1%,0%,8%,5%,0%,41%,0%,0%,0%,0%,19%,99.2%,6%,0%,0%,11%,0%,8%,0%,13%
Cn1ccc2ncnc(Oc3ccc(NC(=O)Nc4cccc(C(F)(F)F)c4)c(F)c3)c21,21%,0%,32%,4%,0%,19%,0%,0%,0%,0%,10%,99.4%,0%,7%,19%,8%,49%,10%,8%,7%
Cc1ccc(Nc2ccnc(Nc3ccc4c(c3)CS(=O)(=O)C4)n2)cc1O.Cl [GW579362],94.2%,100%,89%,9%,0%,81%,19%,60%,29%,25%,30%,53%,32%,87%,27%,15%,0%,28%,0%,16%
CNC(=O)c1ccccc1Nc1nc(Nc2cccc(CS(C)(=O)=O)c2)ncc1C.O=CO [GSK1520489],97.5%,80%,72%,2%,4%,93.4%,80%,49%,34%,54%,2%,69%,18%,99.8%,30%,28%,0%,92.2%,80%,14%
CC(C)S(=O)(=O)N1CCN(Cc2ccc3c(c2)nc(NC(=O)c2ccsc2)n3C[C@H](O)c2ccccc2)CC1 [GW635815],90.6%,43%,79%,0%,16%,36%,5%,0%,1%,0%,14%,27%,15%,0%,16%,8%,0%,35%,24%,2%
CC(=O)Nc1ccc(-c2cc3ncnc(SCC(=O)O)c3s2)cc1,0%,18%,0%,0%,0%,25%,2%,16%,24%,2%,3%,12%,9%,14%,6%,5%,0%,0%,8%,25%
C[C@@H](Oc1cc(-n2cnc3ccc(-c4ccncc4)cc32)sc1C(N)=O)c1ccccc1Cl [GSK483724],0%,23%,31%,0%,10%,44%,24%,21%,0%,0%,32%,28%,48%,94.9%,13%,0%,0%,10%,0%,12%
Cn1ccc2ncnc(Oc3ccc(NC(=O)Nc4cc(C(C)(C)C)on4)c(Cl)c3)c21,11%,21%,0%,13%,0%,73%,0%,0%,6%,0%,37%,80%,13%,0%,17%,0%,40%,0%,1%,0%

# From article PMC5540273 (PLoS ONE, 2017)
